Our source for the combined optomotor response values is the supplement of paper PMC9950053.

Where a name gives a salt, the structure may show the parent alone.

The test system of this assay is Danio rerio larvae (5 dpf). In words: combined optomotor response (time in upper well half, down vs up moving lines, periods 7-14) minus DMSO control (percentage points); higher = stronger optomotor response than DMSO larvae. The settings on record: 10 µM; exposure time: 3 h pre-incubation + 3 h imaging.
Regarding `Nc1ccn([C@@H]2O[C@H](CO)[C@@H](O)C2(F)F)c(=O)n1` [Gemcitabine hydrochloride], the combined optomotor response was 1.86. On to `C=CC(=O)N1CCC[C@@H](n2nc(-c3ccc(Oc4ccccc4)cc3)c3c(N)ncnc32)C1` [Ibrutinib], for which the combined optomotor response worked out at 5.02. Regarding `Cc1nc(-c2ccc(OCC(C)C)c(C#N)c2)sc1C(=O)O` [Febuxostat], the combined optomotor response was 1.46.

With `CCCN(CCC)S(=O)(=O)c1ccc(C(=O)O)cc1` [Probenecid], the combined optomotor response was 4.87.

In the case of `OCCN(CCO)c1nc(N2CCCCC2)c2nc(N(CCO)CCO)nc(N3CCCCC3)c2n1` [Dipyridamole], the combined optomotor response was -1.19. Turning to `C=C1[C@H](CO)[C@@H](O)C[C@@H]1n1cnc2c(=O)[nH]c(N)nc21` [Entecavir], the combined optomotor response was found to be 3.44. The same measure for `Nc1cccc2c1CN(C1CCC(=O)NC1=O)C2=O` (configuration not stated) [Lenalidomide]: 1.12; for `Nc1cc(N2CCCCC2)nc(N)[n+]1[O-]` [Minoxidil]: -1.34.

Turning to `NC(=O)c1ncn([C@@H]2O[C@H](CO)[C@@H](O)[C@H]2O)n1` [Ribavirin], the combined optomotor response was determined as 5.43. The result for `CC(=O)O[C@H]1C(=O)[C@@]2(C)[C@H]([C@H](OC(=O)c3ccccc3)[C@]3(O)C[C@H](OC(=O)[C@H](O)[C@@H](NC(=O)c4ccccc4)c4ccccc4)C(C)=C1C3(C)C)[C@]1(OC(C)=O)CO[C@@H]1C[C@@H]2O` [Taxol] reads -0.695; that for `CN(CCOc1ccc(CC2SC(=O)NC2=O)cc1)c1ccccn1` (configuration not stated) [Rosiglitazone], 3.93.

For the compound `CCCN(CCc1cccs1)[C@H]1CCc2c(O)cccc2C1` [Rotigotine hydrochloride], the combined optomotor response is -12.7.

For the compound `C[C@]12CC[C@@H]3c4ccc(O)cc4C[C@@H](CCCCCCCCC[S+]([O-])CCCC(F)(F)C(F)(F)F)[C@H]3[C@@H]1CC[C@@H]2O` (some centres not stated), the combined optomotor response stood at 2.46. The same measure for `O=C(Nc1c(Cl)cncc1Cl)c1ccc(OC(F)F)c(OCC2CC2)c1` [Roflumilast]: -6.05; for `CC1(C)O[C@@H]2[C@@H](CO[C@@]3(COS(N)(=O)=O)OC(C)(C)O[C@@H]23)O1` [Topiramate]: -3.96; for `COc1cccc2c1C(=O)c1c(O)c3c(c(O)c1C2=O)C[C@@](O)(C(=O)CO)C[C@@H]3O[C@H]1C[C@H](N)[C@H](O)[C@H](C)O1` [Doxorubicin hydrochloride]: -1.96.

Turning to `COc1ccc(C[C@@H](C)NC[C@H](O)c2ccc(O)c(NC=O)c2)cc1` [Arformoterol tartrate], the combined optomotor response was -7.68. The result for `CN1CCN(CCCN2c3ccccc3Sc3ccc(Cl)cc32)CC1` [Prochlorperazine dimaleate] reads 6.24; that for `CC(CCc1ccc(O)cc1)NCCc1ccc(O)c(O)c1` (configuration not stated) [Dobutamine hydrochloride], 1.08; that for `NC(=O)N1c2ccccc2C=Cc2ccccc21` [Carbamazepine], 6.15. The result for `Clc1ccccc1C(c1ccccc1)(c1ccccc1)n1ccnc1` [Clotrimazole] reads -7.18.

For `CN1CC2c3ccccc3Oc3ccc(Cl)cc3C2C1` (configuration not stated) [Asenapine maleate], the combined optomotor response was -7.09.

`Cc1cccc(CN2CCN(C(c3ccccc3)c3ccc(Cl)cc3)CC2)c1` (configuration not stated) [Meclizine dihydrochloride]: the combined optomotor response was -13.9.

Turning to `CS(=O)(=O)CCNCc1ccc(-c2ccc3ncnc(Nc4ccc(OCc5cccc(F)c5)c(Cl)c4)c3c2)o1` [Lapatinib], the combined optomotor response is -2.06.

`CCOC(=O)c1ncn2c1CN(C)C(=O)c1cc(F)ccc1-2` [Flumazenil]: the combined optomotor response was 3.13. For the compound `CC(C)Nc1cccnc1N1CCN(C(=O)c2cc3cc(NS(C)(=O)=O)ccc3[nH]2)CC1` [Delavirdine mesylate], the combined optomotor response was -0.694. Consider `CC(C)(C#N)c1cc(Cn2cncn2)cc(C(C)(C)C#N)c1` [Anastrozole], for which the combined optomotor response was -1.87. On to `CCOc1nc2cccc(C(=O)O)c2n1Cc1ccc(-c2ccccc2-c2nnn[nH]2)cc1` [Candesartan], for which the combined optomotor response was determined as 7.2. The result for `OCCOCCN1CCN(C2=Nc3ccccc3Sc3ccccc32)CC1` [Quetiapine hemifumarate] reads 8.62; that for `CNC(=O)c1ccccc1Sc1ccc2c(/C=C/c3ccccn3)n[nH]c2c1` [Axitinib], 3.98; that for `CCc1ccc(CCOc2ccc(CC3SC(=O)NC3=O)cc2)nc1` (configuration not stated) [Pioglitazone hydrochloride], -1.77. As to `CN1CC[C@@H](NC(=O)Nc2ccc(C#N)cc2)C[C@@H]1c1nc2ccccc2[nH]1`, the combined optomotor response is -1.72.
